Most compounds without a hit are left out; they make up all but 1.3% or so of the library.
Mito fusion yeast: inhibitors of mitochondrial division or activators of mitochondrial fusion. hit rate 0.23% among 320,000. Potency, µM (highest dose often 46.1 µM), for inactives: at the highest dose growth rescue (activation), usual class: activators. AID 485298. S. cerevisiae fusion-defective mutant growth rescue, CellTiterGlo 48 h; note: potency is the fitted concentration of half-maximal effect; % of control where 0% means no effect; nearly all actives have a fitted effect of over 45% in size
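Read-out: ATP-based luminescence (CellTiterGlo, 10 min ambient) reporting growth of fusion-defective ts yeast after 48 hours at 37C on glycerol/ethanol YPEG medium in the presence of compound.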
IL2 activator: IL-2 activation; IL-2 activation reporter assay, cell-based qHTS; stimulated with anti-CD3/CD4/CD28 beads; in transgenic mouse T cells; activation, % (series mostly up to about 46 µM); hit rate 0.065% among 360,000; in the data active = activation above about 50%; inconclusive = mostly about 30% to 49%; note: 0% is about no effect
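First, unstimulated transgenic mouse T cells were exposed to compound for 60 min. Next, anti-CD3/anti-CD4-coated beads with anti-CD28 were added. Finally, after 18 h at 37 degrees C, EGFP and DsRed were imaged.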
TCR activator: activates T cell receptor signaling; primary human leukocytes, anti-CD3, IL-2 HTRF, 48 h; Potency, µM (series often up to 9.22 µM), inactives show at the highest dose activation of IL-2 secretion, most hits filed as activators; 330,000 tested, under 10 active; note: % of control where 0% means no effect
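48 hr co-incubation of compounds, a-CD3 beads and primary human leukocytes; IL-2 quantified homogeneously by HTRF with anti-IL-2 K and d2 conjugates.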
BRCA1 expr up: activators of BRCA1 expression; MCF7-BRCA1-FFLuc reporter, luminescence, 48 h; response scale: scaled: vehicle 0%, 10 µM genistein 100%; Potency, µM (titrated, usually from 46.1 µM), for inactives: top-dose activation, hits mostly activators; hit rate 1.1% among 380,000; note: potency is the fitted concentration of half-maximal effect; nearly all actives have a fitted effect of over 80% in size
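First, MCF7-BRCA1-FFLuc cells (2000/well) attach for 2 h; next, compounds are pin-added and incubated 48 h at 37 °C; finally, luciferase reagent is added and luminescence read after 15 min.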
PTHR1 ag: agonists of human PTHR1 parathyroid hormone receptor; Q03431; HEK293 GP2 PTHR1 cells, GloSensor cAMP luminescence, 1 h; Potency, µM (doses to about 115 µM), for the others: top-dose activation, most hits filed as activators; hit rate 0.075% among 410,000; AID 743266; note: potency is the fitted concentration of half-maximal effect; nearly all actives have a fitted effect of over 55% in size
Target sequence (Q03431 whole entry, looked up): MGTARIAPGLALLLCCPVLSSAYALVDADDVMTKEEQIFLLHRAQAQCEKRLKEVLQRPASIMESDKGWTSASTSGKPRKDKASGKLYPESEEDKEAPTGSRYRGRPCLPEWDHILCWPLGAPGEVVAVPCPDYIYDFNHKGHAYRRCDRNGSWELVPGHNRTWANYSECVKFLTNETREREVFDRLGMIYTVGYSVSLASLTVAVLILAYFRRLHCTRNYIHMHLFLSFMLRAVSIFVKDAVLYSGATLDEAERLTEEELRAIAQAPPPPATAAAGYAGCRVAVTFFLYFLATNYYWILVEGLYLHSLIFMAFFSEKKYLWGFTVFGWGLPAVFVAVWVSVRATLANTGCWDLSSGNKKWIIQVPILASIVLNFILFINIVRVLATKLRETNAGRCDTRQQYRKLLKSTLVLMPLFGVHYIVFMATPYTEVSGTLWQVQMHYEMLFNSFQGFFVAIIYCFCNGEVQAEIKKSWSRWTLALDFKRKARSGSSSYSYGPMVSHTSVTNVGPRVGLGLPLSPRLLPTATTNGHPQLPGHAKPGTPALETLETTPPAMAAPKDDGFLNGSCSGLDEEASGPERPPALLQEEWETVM
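HEK-293-derived GP2 cells expressing PTHR1 and a GloSensor cAMP reporter, 3,000/well, plated overnight, given luciferin plus IBMX (each 0.5 mM as added) for 1 h at 37 °C, then compound for 1 h at 37 °C. Luminescence was read after 15 min at room temperature.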
Chronic BCR inh: blocks chronic active B-cell receptor signaling. Potency, µM (titrated, usually from 46.1 µM), inactives show at the top dose activity change, negative = inhibition, usual class: inhibitors. ABC-DLBCL IkBa-CBG/CBR reporter, luminescence ratio, 4 h. hit rate 0.05% among 340,000; active = well fitted inhibition curve with a large enough effect in the signal ratio, with a control signal flat, not every such curve was filed as active; inconclusive = small, poorly fitted or top-dose-only effect, or effect the other way, or a change in a side signal; the % refers to the signal ratio;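 note: potency is the fitted concentration of half-maximal effect; plate controls were basal doxycycline-induced cells for no effect and cells given 10 µM MG132 for full effect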
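Concentration-response series (up to 46 uM) were applied to TMD8 dual-reporter cells for 4 h at 37C with doxycycline. Green/red ratio, after filter-overlap correction, defined %Activity; red signal alone was normalised to basal cells and zero luminescence.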
Active calls of the source: *; i = inactive; ? = inconclusive; . = not tested or not shown; ! = not confirmed by another sample; [ ] = dose if it differs, or a comment. Unless noted, calls come from the whole dose curve; as a rule, active = well fitted curve in the direction sought with a large enough effect; inconclusive = small, poorly fitted or top-dose-only effect, or another doubt; inactive = no such curve, though single readings can be large; an effect the other way counts as inactive or inconclusive.

SMILES | Mito fusion yeast | IL2 activator | TCR activator | BRCA1 expr up | PTHR1 ag | Chronic BCR inh
COc1ccc(C(=O)OCC(=O)N2CCN(C(=O)c3ccco3)CC2)cc1OC | . | 0.3 | -0.7% | -16.5% | i | -2.2%
O=c1c(Cl)c(N/N=C/c2ccc(Cl)cc2)cnn1-c1ccccc1 | 8.91µM* | -0.9 | -8.0% | -43.9% | -12.2% | 0.3%
CCN(C(=O)CSc1nc2ccccc2n1CC(=O)N(C)C1CCCCC1)c1ccccc1 | . | . | . | 0.0% | 6.8% | .
COc1ccc(-c2cc3nc4ccccc4n3c(N)c2C#N)cc1 | 0.5% | 0.4 | -4.5% | 3.98µM* | i | ?
O=[N+]([O-])c1ccc(COc2ccccc2/C=N/O)cc1 | 7.5% | -0.3 | 2.2%[46.1 µM] | 10µM* | -7.5% | ?
O=C(C[C@@H]1CC[C@@H](NC(=O)Nc2cccc(F)c2)[C@@H](CO)O1)NCC1CCCCC1 | . | -0.2 | . | . | -22.1% | .
O=C(Nc1nnc(Cc2ccccc2)s1)c1cccs1 | -2.1% | 1.4 | -11.7% | ? | -16.4%[57.5 µM] | -10.7%
COc1ccc(NC(=O)CN(C)C(=O)c2oc3ccccc3c2C)cc1 | 6.6% | 0.5 | -4.9% | -29.7% | -2.3% | 1.7%
COc1ccc(OCCn2c(=O)sc3ccccc32)cc1 | 27.2% | 0.7 | 8.2% | 10µM* | -34.2% | -4.8%
N=C(N)SCc1ccc(Cl)cc1Cl | 1.7% | -3.9 | -6.5% | -56.6% | i | ?
CC(C)c1ccc(Nc2n[nH]c(=S)s2)cc1 | . | 0.1 | . | 2.51µM* | -1.9% | .
CCCCCc1cc[n+](CC(=O)c2ccccc2)cc1 | . | . | . | 1.2% | . | .
Cc1cc(C)c2nc(N3CCCC(C(=O)NC4CCCC4)C3)sc2c1 (stereo not drawn) | 4.7% | -3.3 | -6.9% | 0.0% | -7.2% | 1.2%
C/C(=N\NC(=O)c1nnn(-c2nonc2N)c1C(C)C)c1cc(C)sc1C | 31.6µM* | -4.0 | 2.4% | 0.0% | i | 15.2%
O=c1oc(Nc2cccc(Cl)c2)nc2ccccc12 | 0.5% | -4.6 | 3.1% | 7.08µM* | -43.7% | ?
N/C(=N\OC(=O)c1ccc(F)cc1)c1cccc([N+](=O)[O-])c1 | 0.8% | 2.1 | . | 38.8% | -36.0% | ?
Cc1ccc(NC(=S)NC(=O)c2ccc(Br)o2)c(C)c1 | 5.8% | -0.1 | . | 3.98µM* | -17.7% | 1.3%
CC#C[C@]1(O)CC[C@H]2[C@@H]3CCC4=CC(=O)CCC4=C3[C@@H](c3ccc(N(C)C)cc3)C[C@@]21C | 9.2µM*! | 0.4 | 0.3% | 0.0% | -24.4% | ?
O=C(O)c1ccc(-c2nc(-c3ccccc3)cs2)cc1 | -4.9% | -1.9 | 1.6% | ? | -24.5% | ?
COc1ccccc1Nc1ccc(Nc2ccccc2OC)nn1 | 3.0% | -0.4 | -3.3%[46.1 µM] | 5.01µM* | -34.3% | ?
COc1ccccc1-c1ccc(NC2CCCCC2)nn1 | 16.0% | 0.2 | -1.8%[46.1 µM] | 7.08µM* | -25.7%[57.5 µM] | ?
COc1ccc(-c2nc(N)n(C(=O)c3ccccc3Cl)n2)cc1 | -1.6% | -0.1 | -2.7%[46.1 µM] | 19.1% | -7.2% | -1.9%
CC(=O)Nc1ccc2c(c1)nc(CCNC(=O)c1ccco1)n2C | 5.2% | 0.1 | -1.2% | 4.3% | -9.6% | 4.1%
O=C(CSc1nnc2ccccn12)Nc1cccc(-c2nc3ccccc3s2)c1 | -0.7% | -0.4 | -0.2% | 5.01µM* | i | ?
Cc1sc2nc(CSCC(=O)Nc3ccccc3C#N)[nH]c(=O)c2c1C | 3.1% | -2.0 | 0.1%[46.1 µM] | -56.6% | i | 7.6%
SMILES | Mito fusion yeast | IL2 activator | TCR activator | BRCA1 expr up | PTHR1 ag | Chronic BCR inh
Cc1nnc(NC(=O)c2ccc3c(c2)OCO3)s1 | 7.0% | -0.8 | -21.1% | 5.62µM* | -2.0% | 19.8%
COc1ccc(-c2noc(-c3ccoc3C)n2)cc1OC | 1.2% | -0.3 | 0.6% | 4.47µM* | i | 22.4%
O=S(=O)(NCCC(c1ccc(F)cc1)c1ccco1)c1ccccc1 (stereo not drawn) | 22.4µM* | -0.2 | -7.3%[46.1 µM] | -27.1% | -21.9% | 8.5%
Cc1ccc(S(=O)(=O)NCCn2cnc([N+](=O)[O-])n2)cc1 | 5.6% | -1.9 | 2.8% | 2.9% | i | -0.5%
COc1ccccc1N1CCN(CCC(=O)Nc2cccc(Cl)c2)CC1 | -4.3% | -1.2 | 6.0% | 3.0% | -37.6% | -0.6%
CSCC[C@H](NC(=O)[C@@H]1CSC2c3ccccc3C(=O)N21)C(=O)NCc1ccco1 (stereo partly drawn) | 1.2% | -0.3 | -2.0% | -16.2% | -4.9% | 3.5%
Nc1ccccc1SCc1csc(-c2ccc(Cl)cc2)n1 | -40.6% | -2.3 | 3.6% | 34.0% | -47.0% | ?
CCOC(=O)c1sc(-c2ccccc2)cc1N | -2.1% | -0.3 | 4.0% | 12.6µM* | -7.2%[57.5 µM] | ?
COC(=O)c1c(Oc2ccc(OC)cc2)nnc(-c2ccccc2)c1-c1ccccc1 | . | . | . | . | i | .
COc1cc(N=Nc2ccccc2C(=O)O)ccc1O | -17.5% | -2.1 | 3.9% | -40.8% | i | ?
COc1ccc2c(CN(C)c3ccccc3)cc(=O)oc2c1 | 23.9% | 0.5 | 8.5% | -14.8% | -40.3% | 14.6µM*
CC(=O)O[C@]1(C(C)=O)CC[C@H]2[C@@H]3C=C(Cl)C4=CC(=O)[C@@H]5C[C@@H]5[C@]4(C)[C@H]3CC[C@@]21C | 20.6µM* | -0.3 | -1.9% | -22.0% | -30.7% | 1.8%
O=C(CCC1CCCCC1)NCc1ccc(F)cc1 | 3.2% | -5.3 | 1.0%[46.1 µM] | 24.2% | -26.7% | ?
O=C(Cn1nnc(-c2ccc3c(c2)OCO3)n1)Nc1ccccc1C(=O)O | 1.1% | -3.3 | 2.1% | 11.2µM* | -26.3% | ?
CC1CCCCN1C(=O)COC(=O)Cc1c[nH]c2ccccc12 (stereo not drawn) | . | -0.1 | -0.5% | 12.8% | i | 1.6%
O=[N+]([O-])c1ccc(/C=N/N2CCCCC2)cc1 | 2.0% | -0.8 | 4.5% | 10µM* | -4.1% | 0.4%
O=C(CCN1C(=O)c2cccc3cccc(c23)C1=O)N1CCOCC1 | -8.4% | 1.4 | 6.0% | 12.6µM* | i | -0.8%
CC(O)COCC1OC2OC3C(COCC(C)O)OC(OC4C(COCC(C)O)OC(OC5C(COCC(C)O)OC(OC6C(COCC(C)O)OC(OC7C(COCC(C)O)OC(OC8C(COCC(C)O)OC(OC1C(OCC(C)O)C2OCC(C)O)C(OCC(C)O)C8OCC(C)O)C(OCC(C)O)C7OCC(C)O)C(OCC(C)O)C6OCC(C)O)C(OCC(C)O)C5OCC(C)O)C(OCC(C)O)C4OCC(C)O)C(OCC(C)O)C3OCC(C)O (stereo not drawn) | . | . | . | 13.9% | . | .
N#Cc1ccc(N2Cc3ccccc3C2=NC(=O)c2cccnc2Cl)cc1 | 0.5% | -1.3 | 0.6%[46.1 µM] | 12.6µM* | i | ?
O=C(CSc1nc2ccccc2[nH]1)c1c[nH]c2ccccc12 | 1.2% | 2.1 | 5.2% | 30.3% | -22.8% | ?
CCOC(=O)c1c(C)[nH]c(C)c1S(=O)(=O)N1CCCC(C(=O)Nc2ccc(F)cc2F)C1 (stereo not drawn) | . | . | . | -15.4% | i | .
c1ccc(CSc2ccc(-c3cccs3)nn2)nc1 | 1.2% | 0.0 | -22.4% | 7.94µM* | -13.3% | ?
Cc1ccc(SCc2nc(N)nc(Nc3ccccc3C)n2)c(C)c1 | 18.8% | 0.5 | -1.5%[46.1 µM] | 22.6% | -1.8% | -0.6%
COc1ccc(-c2csc(N(C)C(=O)c3ccco3)n2)cc1 | 1.4% | -0.3 | . | 7.08µM* | -6.8% | ?
O=[N+]([O-])c1cccc(CNc2ccc3c(c2)CCC3)c1 | 14.1µM* | -0.3 | 2.6%[46.1 µM] | -7.0% | -6.7% | ?

High-throughput results: PubChem BioAssay, National Center for Advancing Translational Sciences (NCATS)
